# From paper PMC4336329 (PLoS ONE, 2015)
# Out of some 310,000 compounds screened, about 14,000 (4.5%) showed an effect of 50% or more. Effects have a minus sign here. The full list was thinned out, with strong results kept by preference.
# Target: human ether-à-go-go-related gene (hERG) potassium channel (human, UniProt Q12809)
# Test: primary screen, population patch clamp on CHO cells stably expressing hERG; higher = less effect of the substance
# 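Also: peak tail current of the secondary pulse compared with the same well before compound.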
# human ether-à-go-go-related gene (hERG) potassium channel, sequence (Q12809 whole entry, looked up): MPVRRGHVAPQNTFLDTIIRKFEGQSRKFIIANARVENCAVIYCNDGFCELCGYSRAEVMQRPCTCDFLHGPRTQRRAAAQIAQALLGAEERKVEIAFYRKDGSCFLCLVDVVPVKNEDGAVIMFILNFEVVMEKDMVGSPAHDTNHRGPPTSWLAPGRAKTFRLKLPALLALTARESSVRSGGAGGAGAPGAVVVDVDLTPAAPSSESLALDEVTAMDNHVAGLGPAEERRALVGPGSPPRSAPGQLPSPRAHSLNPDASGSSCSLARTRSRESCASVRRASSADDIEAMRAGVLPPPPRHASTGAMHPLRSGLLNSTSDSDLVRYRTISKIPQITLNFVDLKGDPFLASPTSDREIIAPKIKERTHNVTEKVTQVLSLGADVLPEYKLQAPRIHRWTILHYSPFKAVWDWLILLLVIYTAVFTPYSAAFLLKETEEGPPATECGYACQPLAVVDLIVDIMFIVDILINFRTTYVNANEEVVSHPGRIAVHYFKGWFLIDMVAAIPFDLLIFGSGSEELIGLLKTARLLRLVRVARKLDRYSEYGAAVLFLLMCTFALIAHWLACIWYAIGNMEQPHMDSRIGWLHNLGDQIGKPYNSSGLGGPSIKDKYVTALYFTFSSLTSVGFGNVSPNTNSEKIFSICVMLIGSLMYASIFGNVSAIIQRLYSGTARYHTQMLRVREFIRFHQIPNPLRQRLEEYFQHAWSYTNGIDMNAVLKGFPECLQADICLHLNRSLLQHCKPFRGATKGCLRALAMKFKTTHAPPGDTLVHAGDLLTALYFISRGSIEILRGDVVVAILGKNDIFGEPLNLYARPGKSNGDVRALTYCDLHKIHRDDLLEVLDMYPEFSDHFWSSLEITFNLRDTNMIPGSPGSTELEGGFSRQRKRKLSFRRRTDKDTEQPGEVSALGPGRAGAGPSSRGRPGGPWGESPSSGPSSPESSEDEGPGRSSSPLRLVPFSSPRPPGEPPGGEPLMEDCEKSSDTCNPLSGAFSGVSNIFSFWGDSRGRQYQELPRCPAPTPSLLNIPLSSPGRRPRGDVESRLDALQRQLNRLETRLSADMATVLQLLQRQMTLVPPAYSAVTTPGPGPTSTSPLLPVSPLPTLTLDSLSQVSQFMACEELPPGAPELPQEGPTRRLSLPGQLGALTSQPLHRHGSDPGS
row,SMILES,"hERG current change (%, negative = inhibition) at 10uM [%]"
1,COc1ccc(C(=O)C2CCCN(Cc3ccc4nonc4c3)C2)c(OC)c1 (centres unmarked),-66.7
2,Cc1ccc2c(c1)NC(=O)C(CC(=O)NCc1ccc(F)cc1)O2 (centres unmarked),-9.72
3,CC(C)=C(NC(=O)c1ccccc1Br)C(=O)NCCc1nc2ccccc2[nH]1,3.68
4,CCN(CC)CCN(Cc1cc2cc3c(cc2[nH]c1=O)OCO3)C(=S)NCc1ccco1,-55.8
5,C/C=C(\C)CN1CCCC(CO)(Cc2ccccc2)C1 (centres unmarked),10.4
6,COc1cccc(NC(=O)NC2CCN(CC(=O)Nc3ccccc3[N+](=O)[O-])CC2)c1,-39.4
7,O=C(Nc1cccc2oc(=O)ccc12)c1ccc([N+](=O)[O-])cc1[N+](=O)[O-],-59.9
8,COCCCNC(=O)c1oc2ccc(S(=O)(=O)N(C)C3CCCCC3)cc2c1C,-4.45
9,CCn1c(SCC(=O)NCc2ccc3c(c2)OCO3)nnc1-c1ccncc1,13
10,CCCC/C(C)=N\NC(=O)CNS(=O)(=O)c1ccc([N+](=O)[O-])cc1,-2.14
11,CCOC(=O)C1CCN(S(=O)(=O)Cc2ccccc2)CC1,-8.61
12,Cc1nc2ccc(NC(=O)c3cc(Cl)ccn3)cc2s1,17.4
13,Cc1cc(NCCN2CCOCC2)c2ccc3ccccc3c2n1,-69.5
14,CCCN1CCC(NC(=O)Nc2ccc([N+](=O)[O-])cc2)CC1,-32.2
15,O=C(NNC(=S)NC(=O)c1ccccc1)c1cccc([N+](=O)[O-])c1,22.8
16,CCN(c1cccc(C)c1)S(=O)(=O)c1ccc2c(c1)NC(=O)CCS2,8.09
17,COc1ccc(C(=O)Nc2nc(CC(=O)NCCc3ccccc3OC)cs2)cc1,-6.94
18,CCC(=O)N1C(Cc2ccccc2)COC1(C)C (centres unmarked),-73.4
19,O=C(Nc1ccc(F)cc1)N1CCN(C(=O)C2CCCO2)CC1 (centres unmarked),2.96
20,COc1ccc(C(=O)Nc2ccnn2C2CCN(Cc3ccc4nonc4c3)CC2)cc1,-43.1
21,CC1CCCN(C(=O)C2CCC(CNc3c(N4CCCCC4)c(=O)c3=O)CC2)C1 (centres unmarked),-8.22
22,COc1cc2c(C(=O)Nc3ccc4c(c3)OCO4)cn(CC(C)C)c(=O)c2cc1OC,-2.44

row,SMILES,"hERG current change (%, negative = inhibition) at 10uM [%]"
1,O=C(CN1CCN(Cc2ccccc2)C1=O)NCc1cccs1,1.2
2,O=C(NCCCN1CCCCC1)C1CCCN(c2ncnc3c2nc2n3CCCCC2)C1 (centres unmarked),1.8
3,O=C(O)CCCCCN1C(=O)C(O)=C(C(=O)/C=C/c2ccccc2)C1c1ccc2c(c1)OCO2 (centres unmarked),1.89
4,Fc1cccc(Cc2noc(CN3CCC(c4ccncc4)CC3)n2)c1,-21.4
5,CCC1(C)NC(=O)N(CC(=O)N2CCC(Cc3ccccc3)CC2)C1=O (centres unmarked),3.65
6,O=C(NNC(=O)c1ccc(Br)s1)NC1CCCCC1,28.1
7,CSc1nc2c(cc1C#N)CCCCC2,7.65
8,CN(CC(=O)Nc1cccc2ccccc12)C(=O)/C=C/c1cccs1,-10.7
9,CCOC(=O)N1CCC(NS(=O)(=O)c2ccc3c(c2)CCN3C(C)=O)CC1,-0.517
10,COc1ccc(CCNCC(O)COc2cccc(Br)c2)cc1 (centres unmarked),-50
11,Cc1ccc(NC(=O)c2ccc3nccnc3c2)c(C)c1,-2.58
12,CC1=C(C(=O)OCc2ccccc2)C(c2ccsc2)NC(=O)N1C (centres unmarked),-37.7
13,COc1ccc(-c2nnc(SC(C)C(=O)NCc3ccc4c(c3)OCO4)n2Cc2ccco2)cc1 (centres unmarked),-55.1
14,Cc1ccc(C(=O)N/C(=C\c2cccnc2)c2nc3ccccc3[nH]2)cc1,-19.7
15,C=CCOC(=O)C1=C[C@H](c2ccc(Br)cc2)[C@@H](CCCO)[C@H](OCC)O1,-55.3
16,Cc1ccn2c(=O)c(NC(=O)c3ccc(Br)o3)c(C)nc2c1,8.18
17,Nn1cnnc1SCC(=O)N1CCc2ccccc2C1,-12.8
18,Cc1cc(N2CCN(C(=O)c3ccco3)CC2)n2nc(C)nc2n1,-44
19,CS(=O)(=O)Nc1cccc(C2=NN(C(=O)c3cccc(F)c3)C(c3cccs3)C2)c1 (centres unmarked),3.75
20,Oc1ccc(Nc2nc(-c3ccc(O)cc3)cs2)cc1,18.9
21,COc1ccc(CCNc2ncnc3c2nnn3Cc2ccccc2)cc1,13
22,N#CCCn1cc(C(=O)Nc2ccc([N+](=O)[O-])cc2)c(-c2ccccc2)n1,-80.1
